Assay outcomes: PubChem BioAssay, National Center for Advancing Translational Sciences (NCATS)
Only some compounds are listed: those with a hit (about 10% of all), similar ones and a draw of the others.
ALDH1A1 block: inhibitors of human aldehyde dehydrogenase 1A1 | 220,000 compounds, 7.3% hits | Potency, µM (top dose mostly 75.3 µM), for inactives: at the highest dose activity, negative = inhibition, most hits filed as inhibitors | Purified ALDH1A1, NADH fluorescence, propionaldehyde substrate | P00352 | AID 1030; active = well fitted inhibition curve with a large enough effect, not every such curve was filed as active; inconclusive = small, poorly fitted or top-dose-only effect, or another doubt; inactive = no such curve, though single readings can be large or run the other way;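 note: potency is the fitted concentration of half-maximal effect; plate controls were no enzyme wells and a reference inhibitor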
PNC inhibitor: perinucleolar compartment assembly inhibition. PC3M PTB-GFP, PNC prevalence imaging, 16 h; stronger effect = lower value. activity change (PNC), negative = inhibition, % at 10 µM. 140,000 compounds, 3.1% hits;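 active = readout at or below -70, meaning at least 70% loss of cells showing the perinucleolar compartment, a nuclear body marking cancer cells; inconclusive = readout between -30 and a set limit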;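 note: plate controls were DMSO wells for no effect and camptothecin positive control wells for full effect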
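Compounds are pinned in duplicate onto adhered PC3M cells stably expressing GFP-tagged PTB and incubated 16 h at 37 C. Cells are then fixed, nuclei stained with Hoechst, and PNC-positive cells counted.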
HPGD inh: HPGD (human) dehydrogenase inhibition | P15428 | purified HPGD, NADH fluorescence kinetic, PGE2 substrate | Potency, µM, without a hit: top-dose activity change, negative = inhibition, usual class: inhibitors | 150,000 compounds, 4.3% hits; active = well fitted inhibition curve with a large enough effect, not every such curve was filed as active; inconclusive = small, poorly fitted or top-dose-only effect, or another doubt; inactive = no such curve, though single readings can be large or run the other way; note: potency is the fitted concentration of half-maximal effect
Target sequence (P15428 whole entry, looked up): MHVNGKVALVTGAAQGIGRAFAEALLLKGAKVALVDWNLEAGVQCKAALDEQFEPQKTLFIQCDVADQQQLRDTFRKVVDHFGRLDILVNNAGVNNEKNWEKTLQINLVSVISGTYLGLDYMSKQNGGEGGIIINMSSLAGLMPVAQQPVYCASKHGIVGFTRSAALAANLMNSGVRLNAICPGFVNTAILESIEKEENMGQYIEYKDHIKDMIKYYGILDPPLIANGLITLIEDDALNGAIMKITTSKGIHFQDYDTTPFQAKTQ
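NADH formation kinetics: reaction with 30 uM PGE2 and 1 mM NAD+ (final), 20 nM enzyme, Tris-HCl pH 8 with Tween 20, after 15 min compound preincubation at room temperature. Fluorescence change, last versus first of five reads.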
GLA inh pH 4.5: blocks human alpha-galactosidase A at pH 4.5; 230,000 tested, under 10 active; purified enzyme, 4-MU-alpha-Gal fluorescence, pH 4.5; P06280; activity change, negative = inhibition, % at 105 µM;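 note: 0% = full activity with enzyme and -100% = basal without enzyme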
GLA spleen mod: inhibitors or activators of human alpha-galactosidase in spleen homogenate; 240,000 compounds, 0.008% hits; Potency, µM (series often up to 80 µM), for the others: top-dose activity change, negative = inhibition, most hits filed as inhibitors; human spleen homogenate, 4MU-alpha-Gal fluorescence, 40 min; AID 2107; P06280;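 note: potency is the fitted concentration of half-maximal effect; 0% = enzyme with vehicle and -100% = no enzyme basal signal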
Target sequence (P06280 32-429 limits assumed): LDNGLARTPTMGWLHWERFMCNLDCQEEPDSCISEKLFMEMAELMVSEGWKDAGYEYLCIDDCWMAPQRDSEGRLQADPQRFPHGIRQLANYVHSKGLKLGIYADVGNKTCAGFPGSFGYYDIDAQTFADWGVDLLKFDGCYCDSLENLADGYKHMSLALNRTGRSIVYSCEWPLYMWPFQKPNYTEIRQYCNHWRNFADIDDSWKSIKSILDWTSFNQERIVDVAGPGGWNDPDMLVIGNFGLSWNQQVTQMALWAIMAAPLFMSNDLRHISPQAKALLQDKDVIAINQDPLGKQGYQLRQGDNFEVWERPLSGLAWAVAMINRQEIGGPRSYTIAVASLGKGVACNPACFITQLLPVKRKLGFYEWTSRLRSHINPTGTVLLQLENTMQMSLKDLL
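Inhibition or activation of alpha-galactosidase in human spleen homogenate is scored by 4-MU fluorescence after 40 min at 37C, pH 5.0, with 1 mM substrate. AC50s come from concentration-response fitted to the Hill equation.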
ALOX12 inhib: 12-hLO (ALOX12) enzyme inhibition; P18054; purified 12-hLO, xylenol orange hydroperoxide absorbance; Potency, µM (series often up to 57.1 µM), without a hit: top-dose activity change, negative = inhibition, most hits filed as inhibitors; 150,000 compounds, 0.12% hits; note: potency is the fitted concentration of half-maximal effect; nearly all actives have a fitted effect of over 55% in size
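150 nM 12hLO, 25 mM Hepes pH 7.0 + 0.01% Triton X-100; cpd preinc 15 min RT; 40 uM arachidonic acid, 30 min RT; Fe-XO 30 min; A573/A405 ratio as read-out.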
* = called active by the depositor; u = inconclusive; x = not tested or not shown; [ ] = dose if it differs, or a comment. Unless noted, calls come from the whole dose curve; as a rule, active = well fitted curve in the direction sought with a large enough effect; inconclusive = small, poorly fitted or top-dose-only effect, or another doubt; inactive = no such curve, though single readings can be large; an effect the other way counts as inactive or inconclusive. Unless noted, % is set by controls: 0 for no effect and ±100 for the full control effect.

SMILES	ALDH1A1 block	PNC inhibitor	HPGD inh	GLA inh pH 4.5	GLA spleen mod	ALOX12 inhib
O=C(CNc1ccc2c(c1)OCO2)N/N=C\c1cn(Cc2ccccc2)c2ccccc12	4.5µM*	-20	-16%	-4	-1%	-2%
O=C(Nc1cccc2oc(=O)ccc12)c1ccc([N+](=O)[O-])cc1[N+](=O)[O-]	7.9µM*	25	-13%	3	-1%	6%
Cc1ccc(/C(=N\O)c2oc3c(C)c4oc(=O)cc(C)c4cc3c2C)cc1	u	39	u	3	1%	-8%
Cc1cc(/C=N/Nc2nc(N)ncc2[N+](=O)[O-])c(C)n1-c1cccc(C(F)(F)F)c1	x	x	x	5	-8%	x
C=CCNC(=S)NNC(=O)c1ccccc1	-3%	u	2%	7	3%	2%
CC(C)[C@H](NC(=O)c1ccccc1Cl)C(=O)NC1CCCCCC1	0%	x	x	1	-1%	x
CCCCn1c(SC(C)C(N)=O)nc2cc(C(=O)OC)ccc2c1=O (stereo not drawn)	0.6µM*	-1	-15%	2	-11%	6%
COc1cccc(N=C2SC(CC(=O)Nc3ccccc3)C(=O)N2Cc2ccccn2)c1 (stereo not drawn)	8.9µM*	x	x	-14	5%	x
CCOC(=O)CNC(=S)N1CCn2c(nc3ccccc32)C1	4%	x	x	-4	-5%	x
Cc1ccc(C(=O)OCC(=O)Nc2sc3c(c2C#N)CCC3)cc1	25µM*	4	-9%	13	-10%	-4%
CS(=O)(=O)N(CC(=O)NCC1CCCO1)c1cccc([N+](=O)[O-])c1 (stereo not drawn)	11%	x	x	12	-9%	x
O=C(Nc1ccccc1N1CCN(C(=O)c2ccc(Cl)cc2)CC1)c1ccc2c(c1)OCO2	u	-102*	u	-6	10%	-20%
O=C(c1ccc(CNS(=O)(=O)c2cccc(Cl)c2)cc1)N1CCCC1	-3%	x	x	3	-2%	x
O=C(Nc1ccc(C(=O)N2CCOCC2)cc1)c1cccs1	-8%	-12	14µM*	-10	-29%	-2%
Cc1ccc(NC(=O)CN2C(=S)NC(C)(C)CC2C)cc1Cl (stereo not drawn)	u	x	x	-2	1%	x
O=C(COC(=O)c1ccc([N+](=O)[O-])s1)NCc1ccccc1	u	37	x	1	-1%	3%
O=C(CCN1C(=O)c2ccccc2C1=O)OCN1C(=O)c2ccccc2C1=O	-6%	-4	-16%	4	1%	6%
COc1ccc(C(=O)N/N=C/c2cc3ccccc3[nH]c2=S)cc1	1.4µM*	-27	1.3µM*	-13	-1%	18µM*
Cc1ccc(S(=O)(=O)N2CCCC2C(=O)OCc2ccco2)cc1 (stereo not drawn)	2.8µM*	-108*	-14%	-14	2%	-16%
C[C@H](C(=O)c1ccncc1)c1ccccn1	3%[13.5 µM]	x	-15%	x	x	1%[11.4 µM]
Cc1cc(=O)oc2cc(OCC(=O)N3CCCc4ccccc43)ccc12	22µM*	-19	u	5	7%	-1%
O=C(CCC1CCCCC1)NCc1cccs1	-7%	2	10µM*	1	0%	3%
CSc1nc(-c2ccc(Cl)cc2Cl)[nH]c(=O)c1C#N	15%	u	2.5µM*	3	-3%	0%
CCCCC(=O)NS(=O)(=O)c1ccc(N=NN2CCOCC2)cc1	10%	-16	-5%	-8	2%	-2%
CC(=O)NS(=O)(=O)c1ccc(NC(=S)NC(=O)C(C)C)cc1	4%	-8	0%	8	-3%	2%
SMILES	ALDH1A1 block	PNC inhibitor	HPGD inh	GLA inh pH 4.5	GLA spleen mod	ALOX12 inhib
CCn1cc(Br)c(C(=O)Nc2ccc(Cl)cc2Cl)n1	2%	-113*	-6%	-2	0%	-5%
CCOCCCNC(=O)c1ccc2c(c1)ncn2C1CCCC1	u	-23	18µM*	3	13%	2%
[N-]=[N+]=Nc1nc2c(N)ncnc2n1C1OC(CO)C(O)C1O (stereo not drawn)	3%	x	-10%	9	5%	11%
Nc1ccc([N+](=O)[O-])c(N)c1	-6%	x	-11%	x	1%	-4%
O=S(=O)(N/N=C1/CCCc2ccccc21)c1ccc(Br)cc1	14µM*	52	-10%	-5	6%	-2%
C=CCn1c[n+](CC(=O)c2ccc(Br)s2)c2ccccc21	4%	x	x	4	5%	x
CCN(CC)S(=O)(=O)c1ccc(Cl)c(C(=O)NCc2ccccc2Cl)c1	7.9µM*	-12	-6%	1	-7%	-6%
O=C(CSc1nc(-c2ccccc2)c(-c2ccccc2)[nH]1)N1CCN(S(=O)(=O)c2ccccc2)CC1	u	34	u	-13	2%	-1%
COC(=O)c1ccccc1NC(=O)c1sc(=S)n(C)c1N	20µM*	u	22µM*	-10	-2%	-10%
Cc1cc(Cl)ccc1OCc1n[nH]c(=S)n1C1CCCCC1	u	-10	5µM*	-3	0%	u
Cc1ccc(NC(=O)c2ccc(CNc3c(N4CCOCC4)c(=O)c3=O)cc2)cc1	u	u	-24%	1	-8%	-4%
CCCCc1ccc(NC(=O)CC(C)=O)cc1	-5%	-127*	-5%	-5	7%	-3%
CN(C)c1ccc(C2NCCS2)cc1 (stereo not drawn)	1µM*	u	-18%	-1	0%	3%
N=C(N)SCCN=C(N)N	x	x	x	x	8%	x
CCOC(=O)C1=C(C)OC(N)=C(C#N)C1c1cccs1 (stereo not drawn)	u	x	x	-1	12%	x
CN(C)C=NC(=O)c1cc(C(=O)c2ccc(Cl)cc2Cl)c[nH]1	-1%	x	x	0	-3%	x
CC(C)(C)OC(=O)NCC(=O)Oc1cc2oc(=O)cc(-c3ccccc3)c2cc1Cl	25µM*	u	u	2	5%	-2%
CCN1C(=O)/C(=C/c2cn(C)nc2C)SC1=S	4µM*	30	-12%	-5	-3%	-15%
Cc1ccc(OCCOCCn2ccnc2)c(Br)c1	-10%	40	-21%	-22	1%	-10%
